This is a sample that favours compounds with a hit; in the whole collection about 2.9% have one here.
PI5P4Ka inh = blocks human PI5P4K alpha kinase activity; PI5P4Kalpha enzyme, ADP-Glo luminescence, 60 min; stronger effect = lower value; max response, %; actives 1.2% (n = 330,000); AID 652105; active means max response of -50% or lower; inconclusive means between -30% and -50%; inactive means -30% or higher; further: value at the top dose of about 77 µM
Target sequence (P48426 whole entry, looked up): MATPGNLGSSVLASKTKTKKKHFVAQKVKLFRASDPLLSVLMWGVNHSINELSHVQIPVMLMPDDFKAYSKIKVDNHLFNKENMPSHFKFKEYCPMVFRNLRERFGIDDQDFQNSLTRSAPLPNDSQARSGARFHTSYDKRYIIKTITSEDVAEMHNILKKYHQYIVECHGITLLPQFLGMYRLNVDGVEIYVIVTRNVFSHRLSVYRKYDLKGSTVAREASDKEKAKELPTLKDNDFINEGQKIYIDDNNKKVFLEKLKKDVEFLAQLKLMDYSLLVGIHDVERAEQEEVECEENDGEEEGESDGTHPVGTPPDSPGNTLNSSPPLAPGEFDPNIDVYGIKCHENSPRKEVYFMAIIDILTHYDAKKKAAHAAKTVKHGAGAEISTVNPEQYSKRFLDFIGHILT
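Quantitative HTS of the MLSMR library against PI5P4Kalpha with substrate. ATP added last at 5 microM final; room temperature, 60 minutes. Remaining ATP depleted, ADP converted and read as luminescence.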
POLK inh = inhibitors of human DNA polymerase kappa | Q9UBT6 | purified Pol kappa, fluorescent DNA synthesis assay, 10 min | Potency, µM (doses to about 107 µM), most hits filed as inhibitors | actives 0.53% (n = 400,000) | AID 588579
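Pol kappa 10 nM + cpd, 15 min RT; start w/ substrate 50 nM final; fluorescence kinetic read, 0 and 10 min. Neg ctrl: buffer, no enzyme.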
ALOX12 inh = inhibitors of human 12S-lipoxygenase ALOX12 | P18054 | purified 12hLO, xylenol orange hydroperoxide absorbance | Potency, µM (titrated, usually from 108 µM), hits mostly inhibitors | actives 1.1% (n = 580,000) | AID 1671190
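Purified human 12hLO (150 nM final) in 25 mM Hepes, 0.01% Triton X-100, pH 7.0 was preincubated 15 min at room temperature with compound. Then 40 uM arachidonic acid was added, 30 min. Hydroperoxide was read by Fe-XO absorbance ratio 573/405 nm.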
POLB inh = DNA polymerase beta (human) inhibition; P06746; Potency, µM (doses to about 114 µM), usual class: inhibitors; actives 1.3% (n = 340,000); AID 485314; Pol beta primer extension/strand displacement, fluorescence kinetic
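Human Pol beta at 10 nM; strand-displacement substrate 50 nM final. Compound exposure 15 min at room temperature before start, reaction 10 min at room temperature.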
Pol eta inh = blocks human DNA polymerase eta activity | Q9Y253 | recombinant Pol eta, fluorescent DNA replication assay | Potency, µM (titrated, usually from 114 µM), hits mostly inhibitors | actives 1.2% (n = 390,000) | AID 588591
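Pol eta at 10 nM preincubated with compounds 15 min at room temperature; reaction started with fluorescent substrate (50 nM final) and read kinetically at 0 and 10 min.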
Pol iota inh = inhibitors of human DNA polymerase iota | Pol iota fluorescent replication assay, 10 min | Potency, µM (series often up to 115 µM), most hits filed as inhibitors | actives 1% (n = 390,000)
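Fluorescent replication assay read twice, at 0 min and 10 min after adding 50 nM (final) substrate. Enzyme (10 nM) and compounds were first incubated 15 min at room temperature; enzyme-free buffer wells were negative controls.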
Hits are given with their value; 0 = inactive; ? = inconclusive; - = no result shown; [ ] = remark or other dose. Unless noted, the call rests on the fitted dose curve; in most records, active means well fitted inhibition curve with a large enough effect; inconclusive means small, poorly fitted or top-dose-only effect, or another doubt; inactive means no such curve, though single readings can be large or run the other way.

SMILES	PI5P4Ka inh	POLK inh	ALOX12 inh	POLB inh	Pol eta inh	Pol iota inh
CCOC(=O)CSc1ccc2nnc(-c3ccccc3)n2n1	0	0	0	0	0	0
Cc1ccc(Nc2nc(C)c(NC(=O)c3ccc(C)cc3)c(Nc3ccc(C)cc3)n2)cc1	-	0	?	0	0	?
Nn1cnnc1N/N=C/c1ccc(F)cc1	0	0	0	0	0	15.8µM
O=C(CSc1nc(-c2ccccc2)nc2ccc(F)cc12)Nc1ccc(C(=O)O)cc1	?	0	0	0	?	0
COc1cccc(OC)c1OCCCN1CCC(Cc2ccccc2)CC1	0	0	11µM	0	0	0
Cc1ccc(/C=C/C2=Cc3c(sc(NC(=O)CSc4n[nH]c(N)n4)c3C#N)C(C)(C)C2)o1	-	-	-	40µM	-	-
Cc1nc2ccc(NC(=O)COc3ccccc3F)cc2s1	0	0	0	0	0	0
c1ccc(CNCC2CCCO2)cc1 (centres undefined)	-	-	0	-	-	-
CCCn1c(S(=O)(=O)O)nc2ccccc21	0	0	0	0	28µM	?
COc1cc(/C=C2\SC(=S)N(NC(=O)c3ccncc3)C2=O)ccc1O	0	0	?	0	?	22µM
Nc1cccc2c(=O)c3ccccc3[nH]c12	0	0	0	45µM	0	0
O=C(NCc1ccco1)C(c1ccc(F)cc1)N(CC1CCCO1)C(=O)Cn1nnc2ccccc21 (centres undefined)	0	0	0	0.32µM	0	0
COc1cc(C2CC(=O)N3CN(c4ccc(C)cc4)CSC3=C2C#N)cc(Br)c1O (centres undefined)	-	-	1.3µM	-	-	-
CC1(C)[C@H]2CC[C@@H](CNC(=O)c3ccc(Cl)nc3)[C@@H]1C2	-	-	0	-	-	-
O=[N+]([O-])c1ccc(N=Nc2c(O)[nH]c3ccc(F)cc23)cc1	0	0	0	50.1µM	?	0
CCCC[n+]1ccn(-c2nc3ccccc3nc2[N-]S(=O)(=O)c2cccs2)c1	0	0	0	18µM	0	0
O=C(CCc1nc2sc3c(c2c(=O)[nH]1)CCCC3)NCCc1ccc(F)cc1	?	0	0	22µM	?	?
O=C(N/N=C/c1cccc([N+](=O)[O-])c1)c1cc(-c2ccc3c(c2)OCO3)n[nH]1	0	?	0	0	17.8µM	?
O=C1CC(c2ccco2)CC(O)=C1C=Nc1cc(Cl)cc(Cl)c1 (centres undefined)	0	70.8µM	?	39.8µM	?	?
O=c1[nH]c2ccccc2n1C1CCN(c2nccc(-c3cccnc3)n2)CC1	-	-	0	-	-	-
CC(C)NC(=O)NC(=O)CN(C)Cc1ccccc1	-	-	0	-	-	-
CCOC(=O)N1CCN(CC(=O)Nc2nc3ccc(OC)cc3s2)CC1	0	0	45µM	0	0	0
C=C1[C@H]2CC[C@@H]3[C@H]2C(C)(C)CCC[C@]13C	-	-	0	-	-	-
Cc1cc(Nc2cc(C(=O)O)ccc2C)n2ncnc2n1	0	0	0	0	0	0
O=C(COC(=O)c1ccc([N+](=O)[O-])s1)Nc1ccc(Cl)cn1	?	0	0	?	0	?
SMILES	PI5P4Ka inh	POLK inh	ALOX12 inh	POLB inh	Pol eta inh	Pol iota inh
COc1ccc(Cl)cc1C(=O)Nc1c(NCc2ccccc2)c2ccccc2oc1=O	-	-	0	-	-	-
S=C(Nc1cccc2ccccc12)NC1CCCCC1	0	0	45µM	0	0	0
CC(C)CCC(CCNCc1ccco1)c1ccco1 (centres undefined)	-	-	0.45µM	-	-	-
Nc1cc2[nH]c(=O)c3ccccc3c2cc1[N+](=O)[O-]	0	0	0	-	?	0
N#CCCn1cc(-c2csc(NC3CCCC3)n2)c2ccccc21	-	-	6.3µM	-	-	-
O=C(CCc1nc2sc3c(c2c(=O)[nH]1)CCCC3)Nc1cccc(Cl)c1	?	0	?	-	13µM	79µM
O=C(C[n+]1ccc(C(=O)N/N=C/c2ccc(O)cc2)cc1)c1ccccc1	0	0	0	56µM	?	0
CCC(=O)Nc1nc2c(OC)cc(NS(=O)(=O)c3cc(F)ccc3F)cc2s1	-	-	0	-	-	-
O=C(/C=C/c1ccc(Br)o1)Nc1nnc(C2CC2)s1	-	-	-	25µM	-	-
COc1ccc(/C=C2\Oc3cc(OS(=O)(=O)c4ccccc4)ccc3C2=O)c(OC)c1OC	-	-	0	-	-	-
CC(=O)Nc1ccc(-c2csc(NC(C)C)n2)c(F)c1	-	-	0	-	-	-
O=S(=O)(NCCCn1ccc2ccccc21)c1ccc(F)cc1	-	-	0	-	-	-
Cc1noc(C)c1-c1cc2cc(CO)oc2c(-c2cccc(OC(C)C)c2)n1	-	-	0	-	-	-
COc1ccc2c3c(cccc13)N(C)N=C2C	0	0	?	0	?	3.2µM
COc1cc(-c2csc(NC3CC3)n2)ccc1OC(F)F	-	-	25µM	-	-	-
CC(=O)Nc1cccc(-c2nc3ccccc3[nH]2)c1	0	0	0	0	0	0
Cc1oc2cc(OC(C)C(=O)Nc3ccc4c(c3)OCO4)ccc2c(=O)c1-c1ccccc1 (centres undefined)	-	-	0	-	-	-
CCCC(=O)OCCNc1cc(SCc2ccco2)c2nonc2c1[N+](=O)[O-]	-61	35µM	?	11µM	11µM	2.5µM
O=C1C(=Cc2cccn2-c2ccccc2)C(=O)c2ccccc21	0	0	?	0	?	0
O=C1S/C(=C\c2ccc(O)c([N+](=O)[O-])c2)C(=O)N1Cc1cccc([N+](=O)[O-])c1	-78	?	?	32µM	?	?
Cc1ccc(C(=O)CSc2nnc(-c3ccco3)n2Cc2ccccc2)cc1	-50.7	0	0	0	0	?
Cc1cccc(NC(=S)N2CCN(C(=O)c3ccco3)CC2)c1C	0	0	0	0	0	0
COC(=O)c1c(N(S(C)(=O)=O)S(C)(=O)=O)sc2c1CCN(c1ncc(C(F)(F)F)cc1Cl)C2	0	0	?	0	0	32µM
CC(C)(C)NC(=O)C(c1ccncc1)n1c(=O)c(-c2ccco2)nc2ccccc21 (centres undefined)	0	-	0	-	-	-
Cc1cc(C(=O)OCC(=O)NC(=O)NC(C)(C)C)c2ccccc2n1	-	-	0	-	-	-
SMILES	PI5P4Ka inh	POLK inh	ALOX12 inh	POLB inh	Pol eta inh	Pol iota inh
Cc1ccc(NC(=O)C2CCCN2S(=O)(=O)c2ccc3nc(-c4ccccc4)[nH]c3c2)cc1F (centres undefined)	-	?	?	?	79µM	?
COc1cc(NC(=O)COC(=O)c2ccccc2SCc2c(C)noc2C)cc(OC)c1	-	-	0	-	-	-
O=C(Cc1cccs1)N(Cc1ccco1)C1CC1	-	-	14.1µM	-	-	-
COc1ccccc1C(=O)Nc1ccc(Cc2ccncc2)cc1	0	0	0	0	0	0
CCCCN1CCn2c(nc3cc(NC(=O)Cn4nc(C)c5ccccc5c4=O)ccc32)C1	-	-	0	-	-	-
COCc1cc(=O)n2[nH]c(C)c(-c3ccc(Cl)cc3)c2n1	0	-	0	-	0	-
CC1=C(C(=O)N2CCOCC2)C(c2cc(Br)ccc2F)C2=C(CC(C)(C)CC2=O)N1 (centres undefined)	-	-	0	-	-	-
COc1ccc2cc3cc(C(=O)NCc4cccs4)oc3nc2c1	0	0	0	22µM	?	?

Screening results from PubChem.
